Reference: the supplement of paper PMC8253809
Where “and” joins values, the source holds several entries; their conditions need not be identical. Identical values can stand only once.

Assays:
Test in all cases: growth inhibition (% activity, log2 RLU normalised to DMSO / staurosporine); higher = more growth inhibition
Settings in all cases: 33 µM
DIPGX29 = tested on: DIPGX29 (H3.3 K27M diffuse intrinsic pontine glioma line)
In short: (§1)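 The growth-inhibition value is the median over replicates. pHGG cell lines and H9-derived neural stem cells on Geltrex-coated 384-well plates received approved drugs by pin tool at a single final concentration of about 33 μM, in triplicate, for 7 days at 37 °C, 5% CO2. CellTiter-Glo luminescence was log2-transformed and normalised per plate to % activity between solvent and positive control wells.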

DIPGX37 = tested on: DIPGX37 (H3.3 K27M diffuse intrinsic pontine glioma line)
In short: as §1

DIPGX7 = tested on: DIPGX7 (H3.3 K27M diffuse intrinsic pontine glioma line)
In short: as §1

DIPGX9 = tested on: DIPGX9 (diffuse intrinsic pontine glioma line)
In short: as §1

HGGX39 = tested on: HGGX39 (paediatric high-grade glioma line)
In short: as §1

HGGX6 = tested on: HGGX6 (H3.3 G34R paediatric high-grade glioma line)
In short: as §1

HNSC = tested on: HNSC
In short: as §1

SUDIPGIV = tested on: SUDIPGIV (diffuse intrinsic pontine glioma line)
In short: as §1

SUDIPGVI = tested on: SUDIPGVI (diffuse intrinsic pontine glioma line)
In short: as §1

SUDIPGXIII = tested on: SUDIPGXIII (diffuse intrinsic pontine glioma line)
In short: as §1

SMILES	growth inhibition (DIPGX29)	growth inhibition (DIPGX37)	growth inhibition (DIPGX7)	growth inhibition (DIPGX9)	growth inhibition (HGGX39)	growth inhibition (HGGX6)	growth inhibition (HNSC)	growth inhibition (SUDIPGIV)	growth inhibition (SUDIPGVI)	growth inhibition (SUDIPGXIII)
COc1ccc(O)cc1	-0.0157%	0.851%	0.553%	0.0566%	-0.798%	0.118%	0.201%	-3.15%	-3.4%	0.564%
CCCCNc1ccc(C(=O)OCCN(C)C)cc1	-1.31%	-0.907%	0.627%	-0.979%	5.11%	4.5%	0.385%	-0.481%	-2.2%	1.02%
CC1(C(=O)O)CCC2(C)CCC3(C)C(=CC(=O)C4C5(C)CCC(OC6OC(C(=O)O)C(O)C(O)C6OC6OC(C(=O)O)C(O)C(O)C6O)C(C)(C)C5CCC43C)C2C1 (stereo not given)	-2.43%	0.376%	-1.5%	-0.788%	-1.63%	-0.137%	-2.93%	-1.58%	-3.15%	0.0626%
CCOC(=O)[C@H](CCc1ccccc1)N[C@H]1CCc2ccccc2N(CC(=O)O)C1=O	-0.274%	-0.666%	0.62%	-1.51%	-0.668%	-3.48%	0.9%	-2.69%	-7.43%	-0.0284%
COc1cc2c(cc1OC)C(=O)C(CC1CCN(Cc3ccccc3)CC1)C2 (stereo not given)	4.4%	-6.1%	3.13%	-1.15%	-1.59%	0.576%	9.45%	-1.23%	-7.35%	-4.73%
COC(=O)C1=CO[C@@H](O)[C@@H]2C(CO)=CC[C@H]12	-0.243%	2.53%	-0.199%	2.66%	-0.158%	2.23%	-1.1%	-0.3%	-0.83%	1.32%
CC1(C)S[C@@H]2[C@H](NC(=O)[C@H](N)c3ccccc3)C(=O)N2[C@H]1C(=O)O	0.915% and -0.852%	0.428% and -3.6%	-0.263% and 0.439%	2.01% and -1.14%	0.0853% and 0.776%	0.491% and -0.506%	-1.66% and -0.947%	0.0994% and -1.08%	1.4% and -3.54%	0.006% and 0.466%
Clc1ccc2nsnc2c1NC1=NCCN1	-1.22%	-2.25%	-1.44%	-1.35%	-0.915%	-1.61%	-2.35%	-2.55%	-2.56%	-1.44%
C[C@]12CCC(=O)C=C1[C@@H]1C[C@@H]1[C@H]1[C@@H]3[C@@H]4C[C@@H]4[C@@]4(CCC(=O)O4)[C@@]3(C)CC[C@@H]12	0.956%	1.46%	0.0985%	0.611%	2.45%	2.65%	0.782%	0.914%	2.83%	0.882%
Nc1nc2c(ncn2COCCO)c(=O)[nH]1	-1.73%	1.12%	1.01%	0.254%	1.26%	-2.13%	5.44%	-0.972%	-0.331%	0.201%
C[C@]12C=CC(=O)N[C@@H]1CC[C@@H]1[C@@H]2CC[C@]2(C)[C@@H](C(=O)Nc3cc(C(F)(F)F)ccc3C(F)(F)F)CC[C@@H]12	-0.354%	-0.558%	-0.437%	0.309%	0.618%	1.03%	-1.51%	-0.237%	-0.00919%	-0.463%
CN1CCCC(n2nc(Cc3ccc(Cl)cc3)c3ccccc3c2=O)CC1 (stereo not given)	3.68%	2.48%	4.68%	2.54%	7.54%	3.65%	0.14%	1.76%	0.965%	2.09%
NC(=O)N1c2ccccc2C=Cc2ccccc21	-0.706%	3.98%	0.653%	1.56%	1.28%	0.945%	2.65%	0.457%	1.8%	-0.0848%
CCOC(=O)c1ccc(C#Cc2ccc3c(c2)C(C)(C)CCS3)nc1	3.83%	-0.285%	6.1%	9.38%	8.54%	6.5%	6.59%	8.53%	4.1%	1.82%
CCCCNC(=O)NS(=O)(=O)c1ccc(C)cc1	-0.968%	2.64%	-0.647%	1.33%	2.32%	-1.26%	8.77%	1.65%	2.09%	-0.858%
O=C1CCC(N2C(=O)c3ccccc3C2=O)C(=O)N1 (stereo not given)	-2.65%	-1.06%	-0.846%	-1.66%	-0.665%	-1.64%	-7.47%	-2.51%	-2.2%	-0.0477%
CCOC(=O)CCC(=O)O[C@H]1[C@H](O[C@@H]2[C@@H](C)[C@H](O[C@H]3C[C@@](C)(OC)[C@@H](O)[C@H](C)O3)[C@@H](C)C(=O)O[C@H](CC)[C@@](C)(O)[C@H](O)[C@@H](C)C(=O)[C@H](C)C[C@@]2(C)O)O[C@H](C)C[C@@H]1N(C)C	-2.45%	-0.105%	1.67%	-1.7%	-1.58%	-2.75%	19.9%	-1.78%	-9.9%	2.09%
O=C([O-])C(O)[C@H](O)[C@@H](O)[C@H](O)[C@H](O)CO.O=C([O-])C(O)[C@H](O)[C@@H](O)[C@H](O)[C@H](O)CO.[Ca+2] (stereo not given in full)	2.16%	4.54%	2.65%	1.24%	2.2%	1.87%	2.4%	0.563%	2.72%	-0.395%
CNCCc1ccccn1	0.924%	1.45%	1.21%	1.11%	2.84%	1.49%	1.31%	1.96%	4.33%	-0.14%
CC1CCc2cc(F)cc3c(=O)c(C(=O)O)cn1c23 (stereo not given)	-0.61%	1.22%	0.338%	-0.551%	1.41%	2.29%	0.388%	-1.52%	0.839%	-18.7%
O=C1CCc2ccc(OCCCCN3CCN(c4cccc(Cl)c4Cl)CC3)cc2N1	4.57%	3.86%	4.16%	4.55%	5.69%	3.13%	22%	4.8%	4.51%	14.8%

SMILES	growth inhibition (DIPGX29)	growth inhibition (DIPGX37)	growth inhibition (DIPGX7)	growth inhibition (DIPGX9)	growth inhibition (HGGX39)	growth inhibition (HGGX6)	growth inhibition (HNSC)	growth inhibition (SUDIPGIV)	growth inhibition (SUDIPGVI)	growth inhibition (SUDIPGXIII)
CCCOc1ccc2[nH]c(NC(=O)OC)nc2c1	6.12%	5.82%	6.31%	9.95%	7.33%	9.96%	66.6%	11.4%	-1.9%	3.23%
c1ccc2[nH]c(-c3cscn3)nc2c1	-1.25%	0.956%	-0.782%	0.56%	0.84%	1.32%	-1.65%	0.977%	1.13%	0.000357%
Cc1c(-c2ccccc2)oc2c(C(=O)OCCN3CCCCC3)cccc2c1=O	-0.48%	-1.55%	0.152%	-0.867%	0.0272%	0.269%	-2.8%	-0.209%	-3.08%	-2.91%
N[C@@H](Cc1ccc(O)c(O)c1)C(=O)O	-0.663%	0.423%	-0.313%	0.542%	2.68%	1.4%	0.395%	-0.394%	-1.98%	-0.139%
CC(=O)O[C@]1(C(C)=O)CC[C@H]2[C@@H]3C[C@H](C)C4=CC(=O)C=C[C@]4(C)[C@@]3(F)[C@@H](O)C[C@@]21C	1.69%	3.28%	0.393%	5.69%	4.16%	-1.08%	0.0126%	-1.42%	3.88%	1.16%
CCCCN(CCCC)CCCOC(=O)c1ccc(N)cc1	2.46%	2.29%	5.01%	2.44%	6.95%	5.63%	8.9%	1.64%	3.72%	-1.97%
N#CC(c1ccc(Cl)cc1)c1c(Cl)cc(-n2ncc(=O)[nH]c2=O)cc1Cl (stereo not given)	-3.67%	-2.44%	-2.85%	-2.54%	-2.75%	-3.94%	-1.15%	-2.27%	-3.68%	0.254%
Nc1nc2n[nH]nc2c(=O)[nH]1	14.5%	13.2%	14.4%	22.6%	17.5%	13.7%	56.2%	32.2%	1.16%	1.25%
Cc1cccn2c(=O)c(-c3nnn[nH]3)cnc12	0.15%	-1.28%	-0.946%	0.426%	1.29%	-0.465%	-1.69%	-0.133%	0.709%	1.3%
C=C1c2c(Cl)ccc(O)c2C(=O)C2=C(O)[C@]3(O)C(=O)C(C(N)=O)=C(O)[C@@H](N(C)C)[C@@H]3[C@@H](O)[C@H]12.O=C(O)c1cc(S(=O)(=O)O)ccc1O	3.13%	1.57%	2.88%	2.29%	8.03%	6.26%	8.17%	7.96%	4.89%	3.19%
C#CC1(O)CC[C@H]2[C@@H]3CCC4=CC(=O)CC[C@@H]4[C@H]3CC[C@@]21CC (stereo not given in full)	-0.0424%	0.475%	-1.66%	0.691%	0.0435%	0.889%	-0.272%	-0.687%	1.24%	1.03%
Oc1ccc(OCc2ccccc2)cc1	2.78%	-1.94%	5.44%	2.61%	1.21%	1.02%	10.9%	-2.99%	-1.42%	-1.26%
CCCCC(=O)O[C@]1(C(=O)CO)[C@@H](C)C[C@H]2[C@@H]3CCC4=CC(=O)C=C[C@]4(C)[C@@]3(F)[C@@H](O)C[C@@]21C	2.95%	4.71%	0.933%	4%	3.19%	1.27%	0.754%	0.551%	2.82%	2.04%
NC1CCN(c2c(F)cc3c(=O)c(C(=O)O)cn(C4CC4)c3c2Cl)C1 (stereo not given)	0.157%	-1.86%	1.13%	1.33%	2.79%	-0.611%	1.85%	-0.22%	1.99%	-0.254%
C=C1/C(=C\C=C2/CCC[C@]3(C)[C@@H]([C@H](C)CCCC(C)(C)O)CC[C@@H]23)C[C@@H](O)C[C@@H]1O	2.73%	4.49%	6.36%	1.22%	5.14%	4.52%	2.64%	9.51%	2.83%	-1.15%
NNc1nncc2ccccc12	-0.649%	0.926%	-0.1%	1.44%	2.03%	0.883%	-1.94%	2.81%	-2.33%	-0.215%
N[C@H](C(=O)O)[C@H](O)c1ccc(O)c(O)c1	-1.91%	-2.48%	-1.18%	-0.989%	-1.97%	-1.74%	-3.73%	-1.1%	-1.43%	-4.54%
C=C1/C(=C\C=C2/CCC[C@]3(C)[C@@H]([C@H](C)/C=C/[C@H](C)C(C)C)CC[C@@H]23)C[C@@H](O)C[C@@H]1O	0.433%	1.95%	5.3%	2.6%	3.71%	2.65%	3.33%	0.335%	1.4%	1.03%
CCCCOc1cc(C(=O)OCCN(CC)CC)ccc1N	0.216%	-0.547%	1.69%	0.918%	14.2%	9.49%	-2.2%	4.07%	-0.0266%	2.42%
CC1=C(C(=O)OC(C)C)C(c2cccc([N+](=O)[O-])c2)C(C(=O)OC2CN(C(c3ccccc3)c3ccccc3)C2)=C(N)N1 (stereo not given)	9.28%	5.94%	22.2%	3.53%	13.3%	15.6%	58%	14.3%	27.2%	11.7%
